Most compounds without a hit are left out; they make up all but 3.4% or so of the library.
H9c2 protect: cardioprotection against H2O2-induced cell death, primary screen, uHTS, H9c2 cells, ATPLite luminescence; 360,000 tested, 0.63% active; H9c2 cardiomyocytes, H2O2 injury protection, 2 h; protection from H2O2 cell death, % at 20 µM;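 active = compounds giving at least 50% protection of heart cells from peroxide-induced death in the single-dose screen, raw or plate-pattern-corrected value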;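 note: 0% = DMSO wells with peroxide and 100% = DMSO wells without peroxide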
NR2F2 inh: NR2F2 transcriptional activity inhibitors, primary screen, cell-based, luciferase reporter, HEK293T, luminescence; HEK293T NGFI-A luciferase reporter; 370,000 tested, 0.7% active; inhibition, % at 8.6 µM; COUP transcription factor 2 (Homo sapiens), P24468;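 active = inhibition above a per-plate cutoff, mean inhibition of test wells between control levels plus 3 SD, cut at about 38% in these data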;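 note: cells cotransfected with COUP-TFII expression vector driving the NGFI-A reporter; 0% = median of COUP-TF2 test wells and 100% = reporter-only cells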
Gli-Sufu antag: Gli-Sufu pathway antagonists, primary screen, luciferase luminescence, Sufu-KO-LIGHT cells, uHTS. Sufu-KO-LIGHT fibroblasts, Gli luciferase reporter luminescence. AID 588413, 2011. 340,000 tested, 0.74% active. inhibition, % at 5 µM;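 active = inhibition above about 55%, limit read from the data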;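 note: 0% = DMSO-treated cells and 100% = wells with medium but no cells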
GalR3 antagonist: GalR3 antagonists in HEK293 cells, primary screen, cell-based, fluorescence readout; Galanin receptor type 3 (Homo sapiens), O60755; HEK293 GalR3-CNG cAMP membrane potential fluorescence; galR3 body fused to GalR1 C-terminus; inhibition, % at 3 µM; 360,000 tested, 0.44% active; AID 651719, 2012;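 active = inhibition above the screen-wide average plus 3 SD, cut at about 13% in these data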;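 note: forskolin and galanin both at EC90 stimulate the cells; cAMP rise reported by CNG channel membrane potential dye signal; 0% = forskolin plus galanin with DMSO and 100% = forskolin alone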
Target sequence (O60755 1-299 limits assumed): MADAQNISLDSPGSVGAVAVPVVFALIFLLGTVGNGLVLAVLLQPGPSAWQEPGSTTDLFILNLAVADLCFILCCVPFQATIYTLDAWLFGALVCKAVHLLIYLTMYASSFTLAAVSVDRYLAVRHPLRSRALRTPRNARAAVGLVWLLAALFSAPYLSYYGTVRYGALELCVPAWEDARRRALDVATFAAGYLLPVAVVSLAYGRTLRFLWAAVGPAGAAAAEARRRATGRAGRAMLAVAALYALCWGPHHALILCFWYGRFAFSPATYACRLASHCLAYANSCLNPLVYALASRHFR
SMARCA2 activ: SMARCA2 (BRM) function activators, primary screen, cell-based, luminescence, high throughput; MG213 cells, MMTV-luciferase reporter, dexamethasone, overnight; activation, % at 9.1 µM; 370,000 tested, 1% active; AID 652017, 2013; in the data active = activation above about 7.8%;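 note: 0% = vehicle wells and 100% = reference activator wells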
FXN GAA850 act: FXN promoter activators, primary screen, cell-based, luciferase luminescence, HEK293 lucGAA850; AID 540364, 2011; HEK293 lucGAA850 FXN promoter luciferase reporter, 24 h; percent of 10 µM SAHA response; activation, % at 6 µM; 360,000 tested, 0.56% active;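 active = activation above the average of all compounds screened plus 3 SD, cutoff fixed separately per campaign, cut at about 7.5% in these data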;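 note: 0% = DMSO wells and 100% = 10 µM SAHA wells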
An asterisk follows results filed as active; nt = not tested or not shown.

SMILES	H9c2 protect	NR2F2 inh	Gli-Sufu antag	GalR3 antagonist	SMARCA2 activ	FXN GAA850 act
CCN1/C(=C/c2ccc3cc(C)ccc3[n+]2CC)Sc2ccc3sccc3c21	-29	nt	87*	nt	nt	-4
O=C(COC(=O)CCc1nc2ccccc2c(=O)[nH]1)Nc1c(Cl)cccc1C(F)(F)F	52*	10	-7	-4	0	1
CN1/C(=C\C=[N+](C)c2ccccc2)C(C)(C)c2ccccc21	-14	12	85*	-8	-5	-2
CCCCCCCCCCOC(=O)Cn1c(COc2ccc(OC)cc2)[n+](C)c2ccccc21	-20	nt	76*	nt	nt	-1
O=C(Nc1cccc(Cl)c1)c1ccc(NCC2CCCO2)c([N+](=O)[O-])c1 (stereo not drawn)	-6	-4	13	-5	-2	3
CCOC(=O)N1CCN(CC(=O)Nc2ccc([N+](=O)[O-])cc2C(=O)Nc2ccccc2F)CC1	42	-10	6	2	0	-9
CCOC(=O)C1=C(CC)Nc2ccccc2N=C1NC(=O)c1ccc(S(=O)(=O)N(C)C)cc1	81*	19	2	-2	-1	-4
Nc1[nH]c(C(=O)c2ccc(Br)cc2)c(-c2ccc(Br)cc2)c1C(=O)NCc1ccc(-c2ccccc2)cc1	nt	2	nt	-6	-6	nt
Oc1ccc2ccccc2c1/C=N/Nc1nnc(-c2ncc[nH]2)c2ccccc12	-4	-32	63*	-6	-2	-5
CCCN(CCC)C(=O)c1oc2ccccc2c1NC(=O)Cc1cccc(OC)c1	-4	-17	11	-7	-2	3
N#Cc1cccc2c1-c1ccccc1/C2=N/NC(N)=O	56*	nt	-7	nt	nt	0
COc1ccc(CN2C[C@@]3(O)CC[C@@H](O)[C@@H](OC)[C@@H]3[C@@]2(C)[C@H](O)CC=C(C)C)cc1	nt	19	nt	-8	-1	nt
Cc1cccc(N2C(=O)N3[C@H](c4ccc(Cl)cc4)[C@@H]4C(=O)N(C5CCCCC5)C(=O)[C@@H]4[C@]3(Cc3ccc(Cl)cc3)C2=O)c1	-4	nt	-4	nt	nt	10*
CC(=C/c1ccccc1)/C=N/NC(=O)c1nnn(-c2nonc2N)c1CN1CCC(C)CC1	-3	2	17	-10	-1	-1
Cn1c(=O)[nH]c(=O)c2c1nc(N(CCO)Cc1ccccc1)n2CCCc1ccccc1	52*	-8	25	6	0	-1
O=C(OCC#CCSc1nnc(-c2cccc3ccccc23)o1)c1ccc(Cl)c(C(F)(F)F)c1	nt	-11	nt	nt	nt	nt
CCOc1ccc(S(=O)(=O)N(C)CCO)cc1-c1nc2c(C(C)(C)C)nn(C)c2c(=O)[nH]1	56*	-2	13	1	-3	4
CCOc1ccc(-n2cc(-c3ccccc3)c3c(N4CCOCC4)ncnc32)cc1	63*	17	14	-3	-5	-4
CC(C)(C)c1cc(CCC(=O)NNC(=S)NC(=O)c2ccccc2)cc(C(C)(C)C)c1O	8	nt	59*	nt	nt	2
O=C1CCN1C1(C(=O)NC2CCCCC2)CCCC1	5	3	0	-2	-1	1
Cc1cccc(NC(=O)Cn2nnc(-c3ccccc3F)n2)c1C	nt	1	nt	nt	-5	nt
COc1cccc(N2CCN(C(=O)CSc3nc4ncccc4[nH]3)CC2)c1	nt	3	nt	nt	-4	nt
O=C(NNC(=O)c1cc(Br)ccc1Cl)c1csc(N2CCOCC2)n1	4	2	-1	-2	4	-1
Nc1c(C(=O)NCC(O)c2ccccc2)cnn1-c1ccccc1 (stereo not drawn)	nt	-28	nt	nt	5	nt
O=C(Nc1cccc(NC(=O)c2ccc([N+](=O)[O-])o2)c1)c1ccco1	57*	16	6	-10	3	-1
SMILES	H9c2 protect	NR2F2 inh	Gli-Sufu antag	GalR3 antagonist	SMARCA2 activ	FXN GAA850 act
Cc1ccc(N(C(=O)c2csnn2)C(C(=O)NC2CCCC2)c2cccnc2)cc1 (stereo not drawn)	-1	-12	-1	-7	8	1
O=S(=O)(c1ccc(N=C2NN=C(c3cc(F)ccc3F)CS2)cc1)N1CCOCC1	-5	41*	51	-5	-5	0
Oc1c(Br)cc(Br)cc1/C=N/c1nccs1	57*	1	-1	-4	0	1
COc1ccc(-n2nc(C#N)c(Cl)cc2=O)cc1	-23	-48	19	-9	-11	33*
COC(=O)[C@]12CCCCC=C1N(Cc1ccc(OC)cc1)C(=O)[C@@H]2CC(=O)NCc1cccc(C(F)(F)F)c1	nt	7	nt	nt	1	nt
CCc1nc2ccc(C(=O)NCc3cccs3)cn2c1N(C)Cc1nccs1	48*	-13	nt	-8	-1	0
Cc1ccc(NC(=S)NNC(=O)c2cnccn2)cc1	nt	11	nt	nt	-4	nt
C#CCNC(=O)C[C@H]1C[C@@]2(C(=O)OC)C(=C[C@H](C(C)(C)C)O[C@@H]2C)N(CCCCCCCC)C1=O	nt	1	nt	-8	-4	nt
CCSc1nnc(N)s1	76*	7	-11	-4	-1	-1
CN(C)c1cccc(-c2cnc(N3CCC(C(N)=O)CC3)nc2)c1	nt	-3	nt	nt	nt	nt
Cc1ccc(C)c(OCC(=O)Nc2cccc(C(=O)O)c2)c1C	-3	-28	-37	-4	3	6
Cc1cccc(C(=O)Nc2c(-c3ccc(C(F)(F)F)cc3)nc3ncccn23)c1	nt	-13	nt	nt	5	nt
CCOC(=O)c1ccc(NC(=O)C2CC3CCC2C3)cc1 (stereo not drawn)	-16	-28	-92	0	7.9*	7
Cc1cc(/C=C\c2ccc3cc(N(C)C)ccc3[n+]2C)c(C)n1-c1ccccc1	-46	nt	94*	nt	nt	-12
C/C(=N\Nc1nc2ccccc2[nH]1)c1ccc(Cl)s1	-12	-14	-6	-5	0	3
O=C(N/N=C/c1ccc(Cl)cc1Cl)c1cccc(N2CCCC2=O)c1	0	1	12	-8	1	3
Cc1c(O)ccc2c(-c3ccccc3)cc(=O)oc12	84*	6	1	-8	-3	-2
Cc1cccc(Oc2ccc(NC(=O)c3ccccc3C(=O)O)cc2)c1C	-10	25	-5	-4	-1	2
COc1ccc(CNC2CCC23CCC(c2ccccc2)CC3)cc1OC (stereo not drawn)	nt	-4	nt	nt	nt	nt
COCCNC(=O)C[C@H]1CC[C@H]2[C@@H](COc3ccc(NS(=O)(=O)c4ccc(Cl)cc4)cc3C(=O)N2C)O1	nt	-4	nt	nt	3	nt

Source: PubChem BioAssay (several laboratories)
